Hit rate of the full screen: of about 5,500 compounds, about 2,000 (36%) were called active. Inconclusive results (about 18%) are left out. Cut-off read from the data, not from the text of the source: active = normalized growth mostly below about 0.91 (no sharp cut-off); inconclusive = no clear call, values can overlap the other calls; inactive = mostly above about 0.92. The list shows a part of the results.
Assay: chemical genetic growth profiling, strain panel (AID 1159580);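 note: tested at 20 µM; growth read once vehicle control cultures reached saturation at 30 °C; 1 = growth at the plate median or of vehicle wells; lower values mean less growth of the strain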
Conditions: growth OD

Measured: normalized growth

O=C(Oc1ccc(Cl)cc1Cl)c1c(Cl)cccc1Cl
active: S. cerevisiae deletion strains, locus YHR030C, strain SLT2, hits give low values 0.681 | S. cerevisiae deletion strains, locus YLR262C, strain YPT6, hits give low values 1.2 [resistant]
inactive: S. cerevisiae deletion strains, locus YAL013W, strain DEP1, hits give low values 0.946 | S. cerevisiae deletion strains, locus YBR229C, strain ROT2, hits give low values 0.981 | S. cerevisiae deletion strains, locus YDL101C, strain DUN1, hits give low values 0.979 | S. cerevisiae deletion strains, locus YDR150W, strain NUM1, hits give low values 0.882 | S. cerevisiae deletion strains, locus YEL061C, strain CIN8, hits give low values 0.997 | S. cerevisiae deletion strains, locus YGR078C, strain PAC10, hits give low values 0.965 | S. cerevisiae deletion strains, locus YHR087W, strain rtc3, hits give low values 0.982 | S. cerevisiae deletion strains, locus YJL187C, strain SWE1, hits give low values 0.967 | S. cerevisiae deletion strains, locus YJR043C, strain POL32, hits give low values 0.955 | S. cerevisiae deletion strains, locus YJR075W, strain HOC1, hits give low values 0.945 | S. cerevisiae deletion strains, locus YKL190W, strain CNB1, hits give low values 0.969 | S. cerevisiae deletion strains, locus YLR039C, strain RIC1, hits give low values 1.2 | S. cerevisiae deletion strains, locus YLR058C, strain SHM2 (second series), hits give low values 0.989 | S. cerevisiae deletion strains, locus YLR085C, strain ARP6, hits give low values 0.812 | S. cerevisiae deletion strains, locus YML094W, strain GIM5, hits give low values 0.968 | S. cerevisiae deletion strains, locus YMR219W, strain ESC1, hits give low values 0.985 | S. cerevisiae deletion strains, locus YMR263W, strain SAP30, hits give low values 0.961 | S. cerevisiae deletion strains, locus YNL153C, strain GIM3, hits give low values 0.985 | S. cerevisiae deletion strains, locus YNL298W, strain CLA4 (second series), hits give low values 0.957 | S. cerevisiae deletion strains, locus YNL322C, strain KRE1, hits give low values 0.986 | S. cerevisiae deletion strains, locus YNR030W, strain Alg12, hits give low values 0.939 | S. cerevisiae deletion strains, locus YPL055C, strain LGE1, hits give low values 0.876 | S. cerevisiae deletion strains, locus YPL241C, strain CIN2, hits give low values 0.954 | S. cerevisiae deletion strains, locus YPR135W, strain CTF4, hits give low values 0.907 | S. cerevisiae strains, strain wild type, hits give low values 0.984

— PubChem BioAssay AID1159580 (chemical genetic matrix, 2015)
